In PubChem BioAssay AID588348 (Broad Institute, 2011):
In all, about 1,300 compounds went through this assay and fewer than 10 were called active.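 How the source made its calls: active means fitted half-maximal dose AC50 no more than ten times the top valid tested dose, with luminescence dropping as dose rises; inconclusive means poor fit, or flat fit with 30 to 70% inhibition; inactive means the rest, signal increases included.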 Not all results are given here.

assay: ADP-Glo luciferase interference without Dyrk1A, dose response, artefact control for Dyrk1A inhibitor project, biochemical, luminescence, cherry-pick, set 02 (AID 588348); details: ADP-Glo luciferase artifact assay, no Dyrk1A; series mostly up to 12 µM

outcome, inactive:
COc1c(O)cc2oc(-c3ccc(O)c(O)c3)cc(=O)c2c1O
CCN(CC)c1ccc(NC(=O)CCc2nnc3ccc(N4CCCCC4)nn23)c(C)c1
CCOC(=O)Cn1c(-c2cccnc2Cl)nc2ccccc21
Cc1cc(/C=N/Nc2ccc([N+](=O)[O-])cn2)c(C)n1-c1cccc(C(=O)O)c1
Cc1noc(C)c1-c1ccc2ncnc(NC(C)c3ccco3)c2c1 (configuration not stated)
COc1ccc2c(Cl)c(C(=O)NCc3ccco3)sc2c1
Cc1cccc(-c2nc(Nc3ccc(O)cc3)c3ccccc3n2)c1
Oc1ccc(-c2nc3ccccc3nc2-c2ccc(O)cc2O)c(O)c1
Oc1ccc(-c2[nH]ncc2-c2nc3ccccc3s2)c(O)c1
NC(=S)c1ccc(C(N)=S)o1
Nc1nonc1-n1nnc(C(=O)N/N=C\c2ccncc2)c1CN1CCCCC1
C=C(C)Cn1c(N2CCN(CC)CC2)nc2c1c(=O)[nH]c(=O)n2C
Nc1nc(SCc2ccc([N+](=O)[O-])cc2)c2ncn(C3OC(CO)C(O)C3O)c2n1 (configuration not stated)
Nc1nc(NCCCN2CCOCC2)nc(Nc2ccccc2)c1[N+](=O)[O-]
Cc1ccc(/C=C(\C#N)C(=O)Nc2cccc3ncccc23)o1
CC(=O)Oc1ccc2c(c1)C(=O)c1ccccc1C2=O
CCc1cc2c(NC3CCCC3)ncnc2s1
COc1ccc(S(=O)(=O)N(C)C[C@H]2Oc3ccc(NS(=O)(=O)c4cccs4)cc3CC(=O)N([C@H](C)CO)C[C@H]2C)cc1
COc1ccc2oc(N)c(C=O)c(=O)c2c1
COc1ccc2[nH]c(C)c(CCN(Cc3cccs3)C(=S)Nc3ccccc3OC)c2c1
NS(=O)(=O)c1ccc(-c2ccc(/C=C3\SC(=O)NC3=O)o2)cc1
O=C(NC(Nc1nc2ccc([N+](=O)[O-])cc2s1)(C(F)(F)F)C(F)(F)F)c1ccccc1
O=C1/C(=C/c2ccc3c(c2)OCO3)Oc2cc(OCC(=O)N3CC(O)C[C@H]3C(=O)O)ccc21 (some centres not stated)
CCOc1cc(/C=C2\SC(N3CCCCC3)=NC2=O)ccc1O
CCc1n[nH]c(=S)n1/N=C/c1c[nH]c2ccc(Br)cc12
CC(=O)C1C(c2ccc(Cl)cc2)NC(=O)NC1(O)C(F)(F)F (configuration not stated)
CC(=O)Nc1cccc(-c2cnc3ccccc3n2)c1
Oc1ccc(-c2csc(Nc3cccnc3)n2)cc1
CCOCCCNC(=O)C(NC(=O)c1ccc(=O)[nH]c1)c1ccc(Cl)cc1 (configuration not stated)
CN1c2ccc(C=O)c3c(C=O)ccc(c23)N(C)C1(C)C
O=C1N=C(N2CCc3ccccc3C2)S/C1=C\c1ccc(O)cc1
O=C(NCCc1ccccc1)C1CCN(S(=O)(=O)c2ccc(Br)s2)CC1
CCn1c(NC(=O)c2ccccc2)c(-c2cccs2)c(=O)c2ccccc21
COc1cccc(C(=O)NNC(=O)/C=C/c2ccccc2)c1
C[C@@H]1O[C@@H](OC[C@H]2O[C@@H](Oc3c(-c4ccc(O)cc4)oc4cc(O)cc(O)c4c3=O)[C@H](O)[C@@H](O)[C@@H]2O)[C@H](O)[C@H](O)[C@H]1O
Cc1noc(NS(=O)(=O)c2ccc(NC(=O)c3oc4ccc(F)cc4c3C)cc2)c1C
COc1cc(O)c2c(=O)c3c(O)c(O)ccc3oc2c1OC
